In PubChem BioAssay (EPA / NIEHS):
Where a structure was tested more than once in an assay, its records may differ in their call. Calls of active or inactive are those of the source. The calls were made as follows: active = hit-call score of the fitted dose curve at least 0.9, where 1 is the maximum; inactive = score below 0.9.

Assay: ATG_Oct_MLP_CIS: Attagene CIS-FACTORIAL HepG2 Assay for human Octamer-Binding Transcription Factor (Oct) (AID 2282993)
Details: HepG2 Attagene cis-factorial Oct reporter, mRNA; actives raise or lower the signal
Procedure: ATG_CIS is a cell-based, multiplexed-readout assay that uses HepG2, a human liver cell line, with measurements taken at 24 hours after chemical dosing in a 24-well plate.ATG_Oct_MLP_CIS is one of 52 assay component(s) measured or calculated from the ATG_CIS assay. It is designed to make measurements of mRNA induction, a form of inducible reporter, as detected with fluorescence intensity signals by Reverse transcription polymerase chain reaction (RT-PCR) and Capillary electrophoresis technology.Data from the assay component ATG_Oct_MLP_CIS was analyzed into 1 assay endpoint. This assay endpoint, ATG_Oct_MLP_CIS, was analyzed with bidirectional fitting relative to DMSO as the negative control and baseline of activity. Using a type of inducible reporter, measures of mRNA for gain or loss-of-signal activity can be used to understand the reporter gene at the transcription factor-level as they relate to the gene POU2F1. Furthermore, this assay endpoint can be referred to as a primary readout, because this assay has produced multiple assay endpoints where this one serves a reporter gene function. To generalize the intended target to other relatable targets, this assay endpoint is annotated to the dna binding intended target family, where the subfamily is POU domain protein.
Human liver HepG2 cells are transiently transfected with multiple reporter transcription units (MRTUs) in 6-well plates using FuGene 6 reagent (Roche; 3 ml FuGene/1 mg DNA). The MRTU constructs are regulated by a cis-regulating element (promoter). […] A major difference between the CIS and TRANS system is that in CIS activities of endogenous TFs are measured, whereas the TRANS assay evaluates changes in activities of exogenous, chimeric NR-Gal4 proteins. […] At the end of 24 hour incubation, total RNA was isolated using TriZol reagent (Invitrogen). The isolated RNA is then reverse-transcribed using oligo(dT) primer and Mo-MLV reverse transcriptase (Invitrogen) with DNAse I (Ambion) treatment for 30 min. The one-tenth of the produced cDNA was amplified by PCR using Taq DNA polymerase (Invitrogen) and two reporter sequence-specific primers. The PCR products were fluorescently labeled by primer extension with 6-arboxyfluorescein (6-FAM) 5'-labeled reporter sequence-specific primer (2 min at 95 C, 20 s at 68 C and 10 min at 72 C) and these products were digested with 5U of HpaI (New England Biolabs) for 2h at 37 C. The fragments were purified using Qiaquick PCR columns (Qiagen), analyzed on an ABI 3130xL genetic analyzer (Applied Biosystems) with peak positions identified by using a set of X-rhodamine (ROX)-labeled MapMarker1000 molecular weight standards (BioVentures). The raw capillary electrophoresis data was processed using Attagraph software (Attagene).

SMILES | outcome | AC50
CCCCCCCCCCCCCCCCOS(=O)(=O)O | inactive | –
Nc1ccn([C@@H]2O[C@H](CO)[C@@H](O)[C@@H]2O)c(=O)n1 | inactive | –
NCC(F)(F)C(F)(F)C(F)(F)C(F)(F)F | inactive | –
COS(C)(=O)=O | inactive | –
CCCCCCOC(=O)CC(CC(=O)OCCCCCC)(OC(=O)CCC)C(=O)OCCCCCC | inactive | –
OCc1c[nH]c2ccccc12 | inactive | –
OC(CCl)CCl | inactive | –
CCCCCCCCCC | inactive | –
CCOC(N)=O | inactive | –
CCCCCCCCN(C)C | inactive | –
CCCCC(CC)C(=O)OCCOCCOCCOC(=O)C(CC)CCCC (stereo not given) | inactive | –
CC(=O)c1ccccc1 | inactive | –
S=P(N1CC1)(N1CC1)N1CC1 | inactive | 170 µM (active)
OC[C@H]1O[C@@](CO)(O[C@H]2O[C@H](CO)[C@@H](O)[C@H](O)[C@H]2O)[C@@H](O)[C@@H]1O | inactive | –
COc1cc(C(C)C)c2c(c1)S(=O)(=O)N(COc1cc(=O)n3cccc(OCCN4CCCCC4)c3n1)C2=O | – | 4.34 µM (active)
CCCCCCCC1CCC(=O)O1 (stereo not given) | inactive | –
FC(F)(F)C(F)(F)C(F)(F)C(F)(F)C(F)(F)C(F)(F)I | inactive | –
COc1cc2c(c(OC)c1OC)-c1ccc(OC)c(=O)cc1[C@@H](NC(C)=O)CC2 | inactive | –
O=C(O)c1ccc2c(c1)nc(C(=O)NC1CCN(C3CC3)CC1)n2Cc1cc(-c2ccc(Cl)s2)on1 | inactive | –
CCCCN1C(=O)[C@@H]([C@H](O)C2CCCCC2)NC(=O)C12CCN(Cc1ccc(Oc3ccc(C(=O)O)cc3)cc1)CC2 | inactive | –

SMILES | outcome | AC50
Cc1nc(-c2ccccn2)ncc1C(=O)Nn1cc(C)c2cc(F)ccc21 | inactive | –
O=C(O)[C@H](O)[C@@H](O)C(=O)O | inactive | –
NC(=O)NN=Cc1ccc([N+](=O)[O-])o1 | inactive | –
CCCCOC(=O)c1ccccc1 | inactive | –
CC(C)CCCCCCOC(=O)C1CCCCC1C(=O)OCCCCCCC(C)C (stereo not given) | inactive | –
O=C(O)c1cccc(C[C@@H]2COc3ccc(OCc4nc5cc(F)ccc5s4)cc3[C@@H]2O)c1 | – | 159 µM (active)
CCCCCCCCCCCCCCO | inactive | –
CCc1ccc(O)c(C(C)(C)C)c1 | inactive | –
O=C(Cl)C(F)(F)C(F)(F)C(F)(F)C(=O)Cl | inactive | –
CCOc1ccc2[nH]cc(C(=O)NCc3ccccc3)c(=O)c2n1 | inactive | –
OCCOCCOCCO | inactive | –
c1ccc2cc3ccccc3cc2c1 | inactive | –
CCN(CC)C(=S)SSC(=S)N(CC)CC | – | 144 µM (active)
O=C(O)c1cccc(C(=O)O)c1 | inactive | –
NC(=O)N(O)[C@@H]1COc2cc(OCc3ccccc3)ccc21 | inactive | –
O=c1[nH]cnc2c1ncn2[C@H]1CC[C@@H](CO)O1 | inactive | –
Cc1cccc(O)c1C | inactive | –
CC1(C)C(=O)N(Cl)C(=O)N1Cl | inactive | –
CCc1cccc(CC)c1N | inactive | –
